# Experimental data as given in PubChem BioAssay AID504652 (National Center for Advancing Translational Sciences (NCATS), 2011).
# Out of some 360,000 compounds screened, about 11,000 (3.1%) were called active. Shown is part of a subset that was picked to be rich in actives. Unmarked numbers belong to inactive results. Cut-off read from the data, not from the text of the source: active = activity change below about -30%; inactive = the rest.
# Biological target: D(1A) dopamine receptor (Homo sapiens) (UniProt P21728)
# Test: Antagonist of Human D 1 Dopamine Receptor: qHTS
# Details: HEK293 TREx D1 cells, calcium flux, dopamine EC80; at 10 µM; stronger effect = lower value
# Text: Dopamine receptors (DARs) are involved in the etiology and/or therapy of a number of neuropsychiatric and endocrine disorders. For instance, all receptor-based antiparkinsonian drugs work via stimulating the […] DAR subtype whereas all FDA-approved antipsychotic agents are antagonists of this receptor. […] There are three different types of allosteric modulators that we are seeking, two of which will stimulate or augment receptor signaling, allosteric agonists and potentiators, while the third, allosteric antagonists, will attenuate receptor signaling. The present primary screening assay measures compound antagonism after an EC80 addition of dopamine by tracking calcium flux in a […], inducible Hek293 Trex D1 cell line. NIH Chemical Genomics Center [NCGC] NIH Molecular Libraries Probe Centers Network [MLPCN] MLPCN Grant: NS064831-01 Assay Submitter (PI): David Sibley
# Freshly passaged cells are plated in 1536 well black, clear bottom plates at a density of 4000 cells/well in 3 ul of complete media containing 1x tetracycline inducer. After an overnight incubation at 30 C in 5% CO2, cells are loaded with 2 ul of the no wash Calcium Assay Kit (ABD Bioquest) and incubated at room temperature for 30 to 90 minutes. Agonist read: A 10 cycle (1 second/cycle) baseline measurement is taken and then the FDSS online 1536 pintool delivers 23 nl of compound library (as well as dopamine controls) to the plate. The plate is measured for kinetically at 1 cycle/sec for 180 seconds. Following the 180 second read, 1 ul of an EC80 (negative modulation assay) is delivered by an onboard pipette head. Measurements are taken kinetically for an additional 180 seconds.
# % is set by controls: 0 for no effect and ±100 for the full control effect.
# Sequence of D(1A) dopamine receptor (Homo sapiens) (P21728 whole entry, looked up): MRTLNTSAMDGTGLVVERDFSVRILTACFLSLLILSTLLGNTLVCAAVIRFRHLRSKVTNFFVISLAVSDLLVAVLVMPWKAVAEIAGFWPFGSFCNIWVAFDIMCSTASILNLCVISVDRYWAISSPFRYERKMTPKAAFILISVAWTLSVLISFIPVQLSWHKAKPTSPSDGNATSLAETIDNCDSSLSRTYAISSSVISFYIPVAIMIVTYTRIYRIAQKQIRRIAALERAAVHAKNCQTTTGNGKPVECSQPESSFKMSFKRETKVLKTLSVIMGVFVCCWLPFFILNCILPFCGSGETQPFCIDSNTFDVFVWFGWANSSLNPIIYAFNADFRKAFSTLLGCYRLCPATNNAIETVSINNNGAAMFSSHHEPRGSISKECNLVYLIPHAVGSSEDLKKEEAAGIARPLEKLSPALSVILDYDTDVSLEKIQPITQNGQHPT
row,SMILES,"activity change, negative = inhibition"
1,COc1ccc(Cl)cc1C(=O)NCc1cn(C)nc1C,-31.1% (active)
2,CCn1c(CNC(=O)c2ccc(OC)c(OC)c2)nnc1SCC(=O)Nc1ccccc1,-0.592%
3,CCOCC(=O)NCc1ccc2c(c1)cc(C)n2C,-38.5% (active)
4,CC(C)c1ccc(NC(=O)c2ccc(Cn3nc(N4CCN(c5ccccc5)CC4)ccc3=O)o2)cc1,-6.07%
5,Cc1cc2ccccc2n1CCNC(=O)c1ccc(F)cc1,-21.6%
6,NS(=O)(=O)c1ccc(Nc2nc(-c3ccccc3)cs2)cc1,-31.8% (active)
7,CCc1ccc(NC(=O)CCCc2nnc3n(CCCOC)c(=O)c4sccc4n23)cc1,-2.77%
8,Cc1cc(C(=O)OCC(=O)c2c(N)n(C)c(=O)n(C)c2=O)c(C)o1,-60.8% (active)
9,Cc1ccc(S(=O)(=O)c2nnn3c2nc(N2CCN(c4ccccn4)CC2)c2ccccc23)cc1,-20.2%
10,CC(=O)N1CCc2cc(S(=O)(=O)NC(Cc3ccccc3)C(=O)NCc3ccc(C)cc3)ccc21 (stereo not given),7.72%
11,Cc1nn(C(C)C(=O)Nc2ccc(C(C)C)cc2)c(=O)c2c1sc1ccccc12 (stereo not given),-14.9%
12,COC(=O)c1ccc(NC(=O)CCc2c(C)nn(-c3ccc(N4CCCC4)nn3)c2C)cc1,-3.84%
13,COc1ccccc1N1CCN(S(=O)(=O)CCNC(=O)COc2ccc(F)cc2)CC1,-4.69%
14,COc1ccc([C@@H]2[C@@H]3C(=O)N(C(C)(C)C)C(=O)[C@@H]3[C@]3(Cc4ccccc4)C(=O)N(c4cccc(Br)c4)C(=O)N23)cc1,-34.9% (active)
15,N#CN1CCC(NS(=O)(=O)c2cccc(F)c2)C1 (stereo not given),-5.93%
16,O=C(O)C(c1ccccc1)C1(O)CCCCC1 (stereo not given),-1.48%
17,Cc1ccc(-c2ccc(CCC(=O)O)n2-c2ccc(C(N)=O)cc2)cc1,-5.89%
18,COc1ccc(CCNS(=O)(=O)c2cc(-c3cc(C)no3)ccc2C)cc1OC,9.26%
19,O=C(CCc1nc(CN2CCN(S(=O)(=O)c3ccc(Cl)cc3)CC2)no1)N1CCCCC1,-4.7%
20,CN(c1ccccc1)S(=O)(=O)c1cccc(NC(=O)Cc2ccc(Cl)cc2)c1,-23.4%
21,O=C(NCc1ccc(F)cc1)c1ccc(Cn2c(SCc3ccc(F)cc3)nc3cccnc32)cc1,-10.7%
22,Cc1ccsc1C1C(C#N)=C(N)OC2=C1C(=O)CC(C)C2 (stereo not given),-22.6%
23,COc1ccc2c(c1)Cc1sc(NC(=O)c3ccccc3Br)nc1-2,6.21%

row,SMILES,"activity change, negative = inhibition"
1,COc1cc(OC)cc(C(=O)Nc2c(C(=O)Nc3ccc(F)cc3)oc3ccccc23)c1,-9.05%
2,Cc1ccccc1CNC(=O)CSc1nnc(C)c2c(C)n(-c3ccccc3)nc12,-8.46%
3,CC(=O)Nc1ccc(S(=O)(=O)Oc2ccc(Br)cc2C(=S)N2CCOCC2)cc1,0.681%
4,N#Cc1nc(/C=C/c2ccc(F)cc2)oc1NCc1ccc(F)cc1,4.43%
5,COc1ccc(S(=O)(=O)N(CC(=O)NCc2ccco2)c2ccc(F)cc2)cc1,-3.07%
6,O=C1OC(OC(=O)c2ccccc2Br)C(N2CCOCC2)=C1Cl (stereo not given),6.42%
7,COc1ccc(S(=O)(=O)N2CCN(C)CC2)c(C)c1,-0.84%
8,O=C(COc1ccccc1)Nc1ccc(N2CCN(C(=O)c3cccs3)CC2)cc1,-10.9%
9,COc1ccc(C(CCNCc2ccccc2F)c2ccc(F)cc2)cc1 (stereo not given),-7.29%
10,CC1CCN(c2ccc([N+](=O)[O-])c(SCCO)c2)CC1,-30.7% (active)
11,CCCc1ccc(OCc2ccc(C(=O)N/N=C/c3cccc([N+](=O)[O-])c3)o2)c(OC)c1,-9.05%
12,COc1ccccc1CNC(=O)COc1ccc(C)nc1[N+](=O)[O-],4.17%
13,COc1ccc(Br)cc1C1CC(=O)Nc2c1c(C)nn2-c1nc(C)cc(C)n1 (stereo not given),5.29%
14,NS(=O)(=O)c1ccc(NC(=O)COC(=O)c2c3c(nc4ccccc24)/C(=C\c2ccc4c(c2)OCO4)CCC3)cc1,-45.1% (active)
15,Cc1cc(OCC(=O)NCC2(N(C)C)CCCCC2)cc(C)c1Cl,1.84%
16,CN(C)c1ccc(NC(=O)CSc2nc(-c3ccco3)cc(C(F)(F)F)n2)cc1,-4.62%
17,COCCCNC(=S)NC(=O)c1ccc([N+](=O)[O-])cc1,5.38%
18,COC(=O)c1sccc1NC(=S)Nc1ccc(C)cc1,-32.4% (active)
19,Cc1cc(-c2ccccc2)n2nc(-c3ccccc3)cc2n1,5.34%
20,CC1(C(=O)NNC(=S)NCC2CCCO2)CC1(Cl)Cl (stereo not given),-33.9% (active)
21,COc1ccc(-c2nn3c(-c4ccc(OC)cc4)nnc3c3ccccc23)cc1,-13.1%
22,Cc1ccc(NC(=O)C(Cc2ccccc2)NS(=O)(=O)c2ccc3c(c2)oc(=O)n3C)cc1C (stereo not given),-42.8% (active)
23,Cn1ccnc1SCC(=O)Nc1ccc2c(c1)OCCO2,7.91%

row,SMILES,"activity change, negative = inhibition"
1,COc1ccccc1Nc1cc(C(=O)NCCCN(C)C2CCCCC2)c2ccccc2n1,-69.1% (active)
2,COc1ccc(S(=O)(=O)N2CCC(C(=O)OCC(=O)c3ccccc3)CC2)cc1[N+](=O)[O-],-3.94%
3,CC[C@@]12C(=O)N(c3ccccc3)C(=O)N1[C@H](c1ccc(Br)cc1)[C@@H]1C(=O)N(C(C)(C)C)C(=O)[C@@H]12,-1.44%
4,CCCn1c(NCc2ccc(N(CC)CC)cc2)nc2ccccc21,7.83%
5,Cc1cccc(NC(=O)CSc2nc3c([nH]c4ccccc43)c(=O)n2-c2cc(C)cc(C)c2)c1,23.9%
6,Cc1cc(C)n(-c2c(F)c(F)c(COC(=O)c3ccccc3)c(F)c2F)n1,-44% (active)
7,Cc1ccccc1OCC(=O)NNC(=O)c1ccc(-n2cncn2)c([N+](=O)[O-])c1,-67.1% (active)
8,Cc1ccc(-n2nc(C)c(C(=O)O)c2-n2cccc2)cc1,-8.13%
9,CN(CC(=O)Nc1ccc(Cl)cc1)C(=O)c1ccc(COc2ccccc2)cc1,3.34%
10,COc1cc(NC(=S)NCc2ccco2)c(OC)cc1Cl,-9.33%
11,Cc1nnc(NC(=O)CSc2nc3c([nH]c4ccccc43)c(=O)n2-c2cccc(Cl)c2)s1,-3.1%
12,CCOc1ccccc1C1CC(c2ccccc2)Nc2nc(N)nn21 (stereo not given),-30.1% (active)
13,Cc1ccccc1CNC(=O)CCCn1nc(C)c2sc3ccccc3c2c1=O,-0.115%
14,OC(COc1ccc2c(c1)CCC2)CN1CCN(c2cccc(Cl)c2)CC1 (stereo not given),-0.524%
15,Cc1ccc2oc(=O)c3cnn(CC(=O)NCc4ccccc4Cl)c3c2c1,1.96%
16,Cc1ccc2nc(-c3ccc(SCC(=O)Nc4cc(C)on4)nc3)[nH]c2c1,-40.5% (active)
17,COc1cc(-c2noc(-c3ccc(N4CCCC4)c([N+](=O)[O-])c3)n2)cc(OC)c1OC,-3.41%
18,Cc1ccc(-c2nc(C#N)c(NCCCn3ccnc3)o2)cc1,5.54%
19,CC(=O)Nc1c2c(nn1-c1ccc(C)cc1C)CS(=O)C2 (stereo not given),-34.5% (active)
20,COc1cc(C(=O)N2CCN(C/C=C/c3ccccc3)CC2)cc(OC)c1C,6.67%
21,O=C(CC1Oc2ccccc2NC1=O)NCc1ccc(F)cc1 (stereo not given),-2.49%
22,CCCSc1ncc(Cl)c(C(=O)Nc2sc3c(c2C(=O)NCCOC)CCCC3)n1,3.43%
23,Cn1nnnc1SCC(=O)Nc1ccccc1C(=O)NC1CC1,-31.5% (active)

row,SMILES,"activity change, negative = inhibition"
1,Cc1ccc(-n2nnnc2CNC(=O)c2ccccc2C)cc1C,-3.19%
2,COc1ccc(CNC(=O)C2CCN(S(C)(=O)=O)CC2)cc1,-17.7%
3,COc1ccc(N2CCN(C(=O)CSCc3nc(-c4ccccc4Cl)oc3C)CC2)cc1,-24.8%
4,Cc1ccc(NC(=O)CCCn2c(=O)c3cccn3c3ccccc32)cc1Cl,-14.3%
5,CCc1nn(CC(=O)Nc2cc(C)cc(C)c2)c(=O)c2cc3sccc3n12,3.41%
6,CCCCN(CC)C(=O)c1c[nH]c2ccc(S(=O)(=O)Nc3cccc(OC)c3)cc2c1=O,16.9%
7,CN(C)CCCN(C(=O)c1ccc(S(=O)(=O)N2CCCc3ccccc32)cc1)c1nc2ccc(F)cc2s1,-31.4% (active)
8,CCOc1ccc(NC(=O)c2ncoc2-c2ccco2)cc1,0.181%
9,O=C(Nc1ccc([N+](=O)[O-])cc1)C1(c2ccccc2)CCOCC1,-11.2%
10,Fc1ccccc1Oc1ncnc2c1oc1ccccc12,-11.6%
11,Cc1ccc2sc(NNC(=O)c3ccc4c(c3)OCCO4)nc2c1C,23.4%
12,COc1ccc(C(=O)Nc2cccc(C(=O)OCc3cc(=O)n4c5c(sc4n3)CCCC5)c2)cc1,-2.93%
13,CC(=O)N1CCCc2cc(S(=O)(=O)N3CCC(C(=O)NC4CCCCC4)CC3)ccc21,0.0767%
14,CCCn1c2ccccc2c2cnn(CC(=O)N3CCCC(C(=O)OCC)C3)c(=O)c21 (stereo not given),13.4%
15,O=C(CSc1nc2ccccc2nc1Cc1ccccc1)N1CCCCC1,-12.3%
16,CC(C)n1ncc2c(C(=O)NCc3ccccc3CN(C)C)cc(C3CC3)nc21,-37.6% (active)
17,Cc1ccc(-n2nc(C)c3c(C)cc(=O)n(CC(=O)Nc4ccc(C(C)C)cc4)c32)cc1,14.4%
18,COc1ccc(CNC(=O)Cc2coc3ccc(C(C)C)cc23)cc1,-5.84%
19,CC(C)NC(=O)C1CCC(Cn2c(=O)c3sccc3n(Cc3ccc(F)cc3)c2=O)CC1 (stereo not given),0.886%
20,CSc1ncc(Cl)c(C(=O)Nc2ccc(S(=O)(=O)N3CCCC(C)C3)cc2)n1 (stereo not given),-5.19%
21,COC(=O)c1cc(NC(=O)c2cccnc2)ccc1N1CCOCC1,1.15%
